Experimental data published in article PMC7862700, “An all-to-all approach to the identification of sequence-specific readers for epigenetic DNA modifications on cytosine”.

Legend:
Experiment in all cases: DAPPL (digital affinity profiling via proximity ligation, sequencing); 10 mM Tris-HCl pH 7.5, 50 mM NaCl, 1 mM DTT, 4% glycerol, room temperature, 30 min; GST-TFs on glutathione beads, 16-mer random dsDNA library, 0.1% formaldehyde crosslink after washing; high values mean tight binding
Conditions in all cases: protein: recombinant; tags: N-terminal GST; dsDNA, one strand shown
FLI1 = target: T1, FLI1 (Homo sapiens, UniProt Q01543 1-452)
T1 sequence: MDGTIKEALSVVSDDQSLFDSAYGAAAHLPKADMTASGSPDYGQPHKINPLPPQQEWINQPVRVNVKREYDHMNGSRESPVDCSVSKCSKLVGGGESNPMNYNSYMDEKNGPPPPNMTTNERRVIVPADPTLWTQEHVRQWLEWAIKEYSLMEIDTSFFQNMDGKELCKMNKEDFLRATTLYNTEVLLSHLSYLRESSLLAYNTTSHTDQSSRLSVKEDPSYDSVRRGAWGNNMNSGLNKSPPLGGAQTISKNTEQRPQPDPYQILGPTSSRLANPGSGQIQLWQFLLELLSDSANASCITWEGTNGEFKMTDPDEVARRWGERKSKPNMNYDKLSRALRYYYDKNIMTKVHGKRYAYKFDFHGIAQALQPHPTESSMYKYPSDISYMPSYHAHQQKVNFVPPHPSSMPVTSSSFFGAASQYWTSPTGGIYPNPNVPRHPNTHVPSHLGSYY
Summary of the method: (§1)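 Yeast served to express human transcription factors as GST fusions, which were then captured on glutathione beads and labelled with DNA barcodes. Pooled with a tag-only sample, they were incubated with 200 nmole of a 16-mer random double-stranded DNA library for 30 min at room temperature in Tris/NaCl/DTT/glycerol buffer, washed, crosslinked with 0.1% formaldehyde, ligated by proximity, amplified by PCR and sequenced. Dividing each hexamer's read frequency for a factor by its frequency for the tag-only sample gives the binding signal.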

ELK1 = target: T2, ELK1 (Homo sapiens, UniProt P19419 1-428)
T2 sequence: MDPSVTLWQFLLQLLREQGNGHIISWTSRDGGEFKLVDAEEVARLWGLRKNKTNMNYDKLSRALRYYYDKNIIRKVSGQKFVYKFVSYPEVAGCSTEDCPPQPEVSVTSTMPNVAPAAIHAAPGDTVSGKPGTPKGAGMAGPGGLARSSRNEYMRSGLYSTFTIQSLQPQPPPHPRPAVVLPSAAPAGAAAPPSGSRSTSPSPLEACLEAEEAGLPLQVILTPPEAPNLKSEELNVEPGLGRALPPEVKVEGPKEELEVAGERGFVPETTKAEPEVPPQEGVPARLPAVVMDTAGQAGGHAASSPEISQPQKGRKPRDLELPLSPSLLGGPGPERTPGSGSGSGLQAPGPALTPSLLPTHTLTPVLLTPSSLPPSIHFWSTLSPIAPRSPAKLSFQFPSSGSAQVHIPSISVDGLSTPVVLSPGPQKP
Summary of the method: as §1

GABPA = target: T3, GABPA (Homo sapiens, UniProt Q06546 1-454)
T3 sequence: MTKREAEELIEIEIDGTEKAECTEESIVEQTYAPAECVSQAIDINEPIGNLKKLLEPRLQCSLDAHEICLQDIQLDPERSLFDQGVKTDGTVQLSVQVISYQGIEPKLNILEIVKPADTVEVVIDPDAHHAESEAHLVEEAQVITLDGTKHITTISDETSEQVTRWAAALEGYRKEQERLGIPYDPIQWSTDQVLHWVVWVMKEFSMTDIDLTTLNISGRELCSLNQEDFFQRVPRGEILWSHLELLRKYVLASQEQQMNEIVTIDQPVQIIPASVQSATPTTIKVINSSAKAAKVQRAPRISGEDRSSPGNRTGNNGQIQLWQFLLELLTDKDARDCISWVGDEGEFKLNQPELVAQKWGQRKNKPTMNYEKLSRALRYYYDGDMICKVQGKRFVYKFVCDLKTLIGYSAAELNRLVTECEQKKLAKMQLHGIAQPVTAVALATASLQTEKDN
Summary of the method: as §1

ELF1 = ELF1 (Homo sapiens, UniProt P32519 1-619)
Chain of ELF1 (P32519 whole entry): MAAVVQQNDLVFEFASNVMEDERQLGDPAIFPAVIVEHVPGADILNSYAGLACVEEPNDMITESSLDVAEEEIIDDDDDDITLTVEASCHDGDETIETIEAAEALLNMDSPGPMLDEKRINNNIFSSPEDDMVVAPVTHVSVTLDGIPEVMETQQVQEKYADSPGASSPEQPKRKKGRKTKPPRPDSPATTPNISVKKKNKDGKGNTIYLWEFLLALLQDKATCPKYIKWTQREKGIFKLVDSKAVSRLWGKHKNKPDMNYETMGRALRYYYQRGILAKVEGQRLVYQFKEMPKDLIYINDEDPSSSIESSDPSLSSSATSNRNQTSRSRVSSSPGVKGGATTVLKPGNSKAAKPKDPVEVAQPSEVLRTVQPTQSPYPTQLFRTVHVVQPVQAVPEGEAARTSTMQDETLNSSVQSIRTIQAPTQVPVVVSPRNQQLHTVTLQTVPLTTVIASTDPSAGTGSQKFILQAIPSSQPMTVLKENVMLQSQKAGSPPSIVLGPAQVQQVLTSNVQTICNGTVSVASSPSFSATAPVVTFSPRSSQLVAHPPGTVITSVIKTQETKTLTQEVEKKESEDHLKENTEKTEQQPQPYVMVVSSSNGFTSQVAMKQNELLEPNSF
Summary of the method: as §1

EHF = target: T4, EHF (Homo sapiens, UniProt Q9NZC4 1-300)
T4 sequence: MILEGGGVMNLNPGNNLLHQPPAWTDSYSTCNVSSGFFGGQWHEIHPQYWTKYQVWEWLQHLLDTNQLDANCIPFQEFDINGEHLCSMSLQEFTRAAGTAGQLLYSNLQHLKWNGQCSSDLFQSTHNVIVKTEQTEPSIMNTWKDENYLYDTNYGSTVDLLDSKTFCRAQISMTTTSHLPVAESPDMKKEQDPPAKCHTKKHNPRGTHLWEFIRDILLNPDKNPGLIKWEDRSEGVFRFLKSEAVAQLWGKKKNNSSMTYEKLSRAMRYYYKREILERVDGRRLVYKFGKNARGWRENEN
Summary of the method: as §1

SPI1 = SPI1 (Homo sapiens, UniProt P17947 1-270)
Summary of the method: as §1

SPIB = SPIB (Homo sapiens, UniProt Q01892 1-262)
Chain of SPIB (Q01892 whole entry): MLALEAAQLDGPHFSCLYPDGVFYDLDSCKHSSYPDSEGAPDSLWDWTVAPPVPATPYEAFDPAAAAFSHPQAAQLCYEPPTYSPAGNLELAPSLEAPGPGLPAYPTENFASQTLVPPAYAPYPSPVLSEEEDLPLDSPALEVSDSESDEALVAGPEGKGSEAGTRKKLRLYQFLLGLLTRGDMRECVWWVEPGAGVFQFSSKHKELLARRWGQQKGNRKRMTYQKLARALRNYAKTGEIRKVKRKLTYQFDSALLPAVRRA
Summary of the method: as §1

SPIC = target: T5, SPIC (Homo sapiens, UniProt Q8N5J4 1-248)
T5 sequence: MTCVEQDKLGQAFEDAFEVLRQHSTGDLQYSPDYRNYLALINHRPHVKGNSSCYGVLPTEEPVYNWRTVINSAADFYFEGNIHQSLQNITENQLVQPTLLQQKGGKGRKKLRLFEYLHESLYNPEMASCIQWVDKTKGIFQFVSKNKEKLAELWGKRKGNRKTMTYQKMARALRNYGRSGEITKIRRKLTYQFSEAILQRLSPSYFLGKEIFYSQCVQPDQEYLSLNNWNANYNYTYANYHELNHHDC
Summary of the method: as §1

ELF4 = ELF4 (Homo sapiens, UniProt Q99607 1-663)
Chain of ELF4 (Q99607 whole entry): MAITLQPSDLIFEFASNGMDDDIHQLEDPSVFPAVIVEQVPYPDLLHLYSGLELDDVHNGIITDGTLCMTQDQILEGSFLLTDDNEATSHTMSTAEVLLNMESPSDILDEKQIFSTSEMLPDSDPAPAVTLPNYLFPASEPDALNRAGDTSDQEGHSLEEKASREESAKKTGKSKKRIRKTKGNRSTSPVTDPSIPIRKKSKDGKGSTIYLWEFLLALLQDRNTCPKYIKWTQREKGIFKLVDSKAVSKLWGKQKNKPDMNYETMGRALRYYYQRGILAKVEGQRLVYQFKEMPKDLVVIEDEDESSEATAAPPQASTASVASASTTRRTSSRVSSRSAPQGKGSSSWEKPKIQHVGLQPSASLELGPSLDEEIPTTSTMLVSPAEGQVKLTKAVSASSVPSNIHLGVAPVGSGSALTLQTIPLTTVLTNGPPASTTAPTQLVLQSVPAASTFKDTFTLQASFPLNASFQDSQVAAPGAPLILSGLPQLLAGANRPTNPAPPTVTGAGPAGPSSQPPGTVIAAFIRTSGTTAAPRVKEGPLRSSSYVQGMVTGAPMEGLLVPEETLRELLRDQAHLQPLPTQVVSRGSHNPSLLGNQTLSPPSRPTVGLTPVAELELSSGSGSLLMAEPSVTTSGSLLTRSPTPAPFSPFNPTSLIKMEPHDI
Summary of the method: as §1

ELK4 = target: T6, ELK4 (Homo sapiens, UniProt P28324-2 1-405)
T6 sequence: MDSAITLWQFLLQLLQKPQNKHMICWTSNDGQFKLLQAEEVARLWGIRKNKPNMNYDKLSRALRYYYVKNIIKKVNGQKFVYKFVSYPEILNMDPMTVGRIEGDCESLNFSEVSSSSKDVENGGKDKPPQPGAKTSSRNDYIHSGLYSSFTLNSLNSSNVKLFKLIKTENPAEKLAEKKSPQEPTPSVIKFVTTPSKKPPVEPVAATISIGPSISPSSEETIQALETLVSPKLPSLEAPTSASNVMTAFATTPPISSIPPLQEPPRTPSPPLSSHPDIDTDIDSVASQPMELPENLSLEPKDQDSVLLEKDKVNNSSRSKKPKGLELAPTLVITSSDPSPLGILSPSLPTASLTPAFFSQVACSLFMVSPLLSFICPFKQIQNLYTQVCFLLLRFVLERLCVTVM
Summary of the method: as §1

ETV2 = target: T7, ETV2 (Homo sapiens, UniProt O00321 1-342)
T7 sequence: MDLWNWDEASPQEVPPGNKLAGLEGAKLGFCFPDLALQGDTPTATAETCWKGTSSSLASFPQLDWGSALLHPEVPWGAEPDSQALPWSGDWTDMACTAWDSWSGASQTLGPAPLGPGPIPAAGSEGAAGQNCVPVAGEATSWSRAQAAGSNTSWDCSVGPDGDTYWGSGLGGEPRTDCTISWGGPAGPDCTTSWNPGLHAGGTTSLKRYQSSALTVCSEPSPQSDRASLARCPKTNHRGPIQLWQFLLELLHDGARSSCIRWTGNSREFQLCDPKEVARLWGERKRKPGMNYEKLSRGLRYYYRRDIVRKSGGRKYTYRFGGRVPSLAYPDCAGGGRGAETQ
Summary of the method: as §1

ERF = target: T8, ERF (Homo sapiens, UniProt P50548 1-548)
T8 sequence: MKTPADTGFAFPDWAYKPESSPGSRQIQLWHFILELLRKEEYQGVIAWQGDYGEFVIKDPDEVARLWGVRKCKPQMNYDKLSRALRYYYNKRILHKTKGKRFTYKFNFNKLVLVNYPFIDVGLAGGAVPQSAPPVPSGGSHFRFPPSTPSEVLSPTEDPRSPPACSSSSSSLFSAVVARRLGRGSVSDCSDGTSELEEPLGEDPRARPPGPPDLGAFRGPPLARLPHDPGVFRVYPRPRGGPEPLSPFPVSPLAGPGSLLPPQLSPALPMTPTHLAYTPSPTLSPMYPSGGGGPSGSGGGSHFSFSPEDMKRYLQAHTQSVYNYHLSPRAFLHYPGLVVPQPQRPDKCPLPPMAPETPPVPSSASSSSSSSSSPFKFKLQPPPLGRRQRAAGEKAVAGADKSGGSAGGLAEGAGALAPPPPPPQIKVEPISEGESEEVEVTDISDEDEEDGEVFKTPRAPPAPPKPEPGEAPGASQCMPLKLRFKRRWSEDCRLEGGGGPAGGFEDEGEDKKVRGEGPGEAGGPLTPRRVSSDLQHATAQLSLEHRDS
Summary of the method: as §1

ETV3L = target: T9, ETV3L (Homo sapiens, UniProt Q6ZN32 1-361)
T9 sequence: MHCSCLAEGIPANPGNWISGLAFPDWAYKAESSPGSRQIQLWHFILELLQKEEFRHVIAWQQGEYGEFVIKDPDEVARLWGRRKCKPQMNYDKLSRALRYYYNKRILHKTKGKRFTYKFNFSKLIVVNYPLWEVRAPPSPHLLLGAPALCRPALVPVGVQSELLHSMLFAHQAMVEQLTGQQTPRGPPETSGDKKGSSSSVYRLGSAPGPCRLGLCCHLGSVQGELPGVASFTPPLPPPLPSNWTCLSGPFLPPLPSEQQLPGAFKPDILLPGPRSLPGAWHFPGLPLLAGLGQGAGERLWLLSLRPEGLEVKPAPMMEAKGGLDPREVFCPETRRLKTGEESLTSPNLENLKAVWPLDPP
Summary of the method: as §1

ETV6 = ETV6 (Homo sapiens, UniProt P41212 1-452)
Chain of ETV6 (P41212 whole entry): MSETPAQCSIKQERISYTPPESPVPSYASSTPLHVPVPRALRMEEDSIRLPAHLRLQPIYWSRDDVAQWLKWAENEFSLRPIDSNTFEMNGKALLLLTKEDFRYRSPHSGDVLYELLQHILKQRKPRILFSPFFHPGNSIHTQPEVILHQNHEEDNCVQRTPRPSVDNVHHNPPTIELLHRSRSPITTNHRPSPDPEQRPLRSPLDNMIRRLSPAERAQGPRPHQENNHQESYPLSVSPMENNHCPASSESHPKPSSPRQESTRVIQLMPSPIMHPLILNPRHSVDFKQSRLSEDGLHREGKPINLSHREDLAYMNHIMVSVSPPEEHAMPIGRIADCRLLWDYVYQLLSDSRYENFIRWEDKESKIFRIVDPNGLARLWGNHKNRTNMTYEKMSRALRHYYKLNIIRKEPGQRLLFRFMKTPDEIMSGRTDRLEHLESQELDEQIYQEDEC
Summary of the method: as §1

GCTGCA
binding signal (FLI1): 1.09 fold enrichment (6-mer frequency, TF over GST control) | binding signal (ELK1): 1.07 fold enrichment (6-mer frequency, TF over GST control) | binding signal (GABPA): 1.05 fold enrichment (6-mer frequency, TF over GST control) | binding signal (ELF1): 1.05 fold enrichment (6-mer frequency, TF over GST control) | binding signal (EHF): 1.08 fold enrichment (6-mer frequency, TF over GST control) | binding signal (SPI1): 1 fold enrichment (6-mer frequency, TF over GST control) | binding signal (SPIB): 1.07 fold enrichment (6-mer frequency, TF over GST control) | binding signal (SPIC): 1.09 fold enrichment (6-mer frequency, TF over GST control) | binding signal (ELF4): 1.05 fold enrichment (6-mer frequency, TF over GST control) | binding signal (ELK4): 1.08 fold enrichment (6-mer frequency, TF over GST control) | binding signal (ETV2): 1.01 fold enrichment (6-mer frequency, TF over GST control) | binding signal (ERF): 1.2 fold enrichment (6-mer frequency, TF over GST control) | binding signal (ETV3L): 1.11 fold enrichment (6-mer frequency, TF over GST control) | binding signal (ETV6): 1 fold enrichment (6-mer frequency, TF over GST control)
